# From PubChem BioAssay
# In the library only some 3.5% were active in any assay of this set; here they are far more common.
# TEAD-YAP block = TEAD-YAP interaction inhibition, primary screen, TEAD-YAP interaction inhibitor project, luminescence, HEK-TIYL cells; TEAD-Gal4/YAP UAS-luciferase luminescence; inhibition, % at 9.12 µM; 1.4% of 640,000 active; AID 1259422, 2018; in the data active = inhibition above about 32%
# FBW7 act = FBW7 E3 ligase activators, primary screen, biochemical, AlphaScreen, human; F-box/WD repeat-containing protein 7 (Homo sapiens), Q969H0; AlphaScreen FBW7–phospho-cyclin E peptide binding, activator screen; normalized activity (activation), % at 26.1 µM; 0.13% of 650,000 active; AID 1259310, 2017; in the data active = normalized activity above about 1.9%;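 note: purified mutant Fbw7 with reduced substrate affinity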
# Target sequence (Q969H0 whole entry, looked up): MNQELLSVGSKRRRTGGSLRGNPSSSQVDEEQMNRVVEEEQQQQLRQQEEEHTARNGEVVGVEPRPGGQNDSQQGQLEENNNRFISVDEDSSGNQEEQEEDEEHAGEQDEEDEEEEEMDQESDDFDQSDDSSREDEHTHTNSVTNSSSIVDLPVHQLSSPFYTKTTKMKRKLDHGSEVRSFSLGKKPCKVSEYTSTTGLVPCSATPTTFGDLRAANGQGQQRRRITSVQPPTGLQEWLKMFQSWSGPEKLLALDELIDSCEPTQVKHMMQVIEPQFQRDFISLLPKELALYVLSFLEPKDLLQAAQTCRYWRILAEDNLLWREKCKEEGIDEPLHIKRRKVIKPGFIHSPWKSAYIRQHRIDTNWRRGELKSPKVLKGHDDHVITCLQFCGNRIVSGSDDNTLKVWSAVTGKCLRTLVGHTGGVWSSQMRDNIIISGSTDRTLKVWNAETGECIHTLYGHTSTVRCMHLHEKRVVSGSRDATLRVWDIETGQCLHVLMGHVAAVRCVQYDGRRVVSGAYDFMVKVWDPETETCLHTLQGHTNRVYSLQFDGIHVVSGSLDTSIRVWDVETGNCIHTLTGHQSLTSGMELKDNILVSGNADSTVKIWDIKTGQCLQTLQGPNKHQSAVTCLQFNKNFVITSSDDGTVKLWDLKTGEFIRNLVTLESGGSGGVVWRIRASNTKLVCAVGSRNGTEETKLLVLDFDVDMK
# GPR151 activ = activators of human GPR151, primary screen, cell-based, PathHunter beta-arrestin, luminescence; G-protein coupled receptor 151 (Homo sapiens), Q8TDV0; PathHunter beta-arrestin GPR151 cells; AID 1508602, 2020; activation, % at 11.2 µM; 1% of 650,000 active; in the data active = activation above about 4.9%
# MITF inh = MITF inhibitors, primary screen, biochemical, AlphaScreen, human | 0.91% of 650,000 active | AlphaScreen MITF homodimerization, bead proximity signal | AID 1259374, 2018 | Microphthalmia-associated transcription factor (Homo sapiens), O75030 | inhibition, % at 2.6 µM; in the data active = inhibition above about 50%
# MITF confirm = MITF inhibitors, retest of hits, confirmation, biochemical, AlphaScreen, triplicate; shares compounds with MITF inh; AlphaScreen MITF homodimerization, biotin/His-MITF beads; inhibition, % at 2.6 µM; 16% of 4,700 active;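 active = inhibition above a cutoff derived from the DMSO control wells, cut at about 28% in these data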;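 note: inhibitors lower the bead chemiluminescence by keeping MITF from dimerizing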
# AS interf DR = AlphaScreen optical interference compounds, dose response, counter-screen, biochemical, HTS; shares compounds with MITF inh; 6% of 480 active; AlphaScreen optical interference counterscreen, cell-free; IC50, µM; call rule not given here
# AlphaScreen intf2 = AlphaScreen optical interference compounds, counter-screen for MITF inhibitor project, biochemical, triplicate | shares compounds with MITF inh | LysRS AlphaScreen counterscreen, signal interference | inhibition, % at 2.6 µM | 7.6% of 4,700 active | AID 1259376, 2018;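 active = inhibition above a cutoff derived from the DMSO control wells, cut at about 30% in these data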
# Hits are given with their value; n = inactive; x = not tested or not shown.
SMILES,TEAD-YAP block,FBW7 act,GPR151 activ,MITF inh,MITF confirm,AlphaScreen intf2,others
O=S(=O)(Cc1ccc(Cl)cc1)NCCN1CCOCC1,n,n,n,71.7,n,n,
C/C(=N\Nc1ccc(S(=O)(=O)N2CCCC2)cc1[N+](=O)[O-])c1cccs1,n,n,n,n,x,x,
NC(=O)CSc1ccc(C(N)=O)cc1[N+](=O)[O-],n,n,n,63.7,38.8,n,AS interf DR=n
CC1Cc2ccccc2N1C(=O)CN1CCN(C)CC1 (stereo unspecified),n,n,n,77,n,n,
Cc1ccc(OCCn2c(C(C)O)nc3ccccc32)cc1 (stereo unspecified),n,n,n,n,x,x,
CCN1CCN(CCCCOc2ccc(C#N)cc2)CC1,n,n,n,66,n,n,
Cc1oc(-c2ccc(Cl)cc2)nc1CS(=O)CC(=O)NC(C)c1ccccc1 (stereo unspecified),n,n,n,n,x,x,
Cc1cc(C)n(CCCNCC(O)COc2ccc(-c3ccccc3)cc2)n1 (stereo unspecified),n,n,n,n,x,x,
O=C(N/N=C/c1cccc2cccnc12)c1ccccc1,n,n,n,57,78,100,
CCCCc1ncc(CN2CCC3(CCC(CNC(=O)c4ccccc4)O3)CC2)[nH]1 (stereo unspecified),n,n,n,84.1,n,n,
Cc1ccc(CN2CCN(S(=O)(=O)c3ccccc3[N+](=O)[O-])CC2)cc1,n,n,n,58,n,n,
Cc1c(C(=O)O)sc2nc(-c3ccccc3)cn12,n,n,n,n,x,x,
c1coc(-c2cn3c(n2)sc2ccccc23)c1,n,n,n,n,x,x,
CC(C)(C)c1ccc(OCCn2cncn2)c(Cl)c1,n,n,n,57.7,31.9,n,AS interf DR=n
CCN1CCN(C2CCN(Cc3ccc(OC)c(OC)c3OC)CC2)CC1,n,n,n,61,n,n,
CCN1CCN(CCCCOc2cccc(C(C)=O)c2)CC1,n,n,n,59.3,n,n,
CCOc1ccc2c(c1)c1nc3ccccc3nc1n2C,n,n,n,n,x,x,
O=c1c2cccnc2n(Cc2cccc(F)c2)c(=O)n1Cc1ccc(F)cc1,n,n,n,n,x,x,
COc1ccc(CN2CCN(Cc3ccccc3OC)CC2)c(OC)c1,n,n,n,78.1,n,n,
C/C(=N\Nc1nc2ccccc2[nH]1)c1ccccn1,74.2,n,n,105.2,110.3,99.4,
COc1ccc(C(=O)Cn2c(N3CCOCC3)nc3c2c(=O)n(C)c(=O)n3C)cc1,n,n,n,n,x,x,
COc1ccc2c(c1)C(C)CC(C)(C)N2C(=O)CNCCN1CCOCC1 (stereo unspecified),n,n,n,88,n,n,
C=CCNCCOCCOc1cccc(OCC)c1,n,n,n,n,x,x,
COc1cccc(CN2CCCC(C(=O)NN)C2)c1OC (stereo unspecified),n,n,n,55,n,n,
O=C(c1ccccc1)N1CCN(C2CS(=O)(=O)CC2O)CC1 (stereo unspecified),n,n,n,81,n,n,
SMILES,TEAD-YAP block,FBW7 act,GPR151 activ,MITF inh,MITF confirm,AlphaScreen intf2,others
CCN(CC)CCCNC(=O)c1ccc(Cl)cc1[N+](=O)[O-],n,n,n,n,x,x,
CN1CCN(CC(=O)Nc2ccccc2N2CCCCCC2)CC1,n,n,n,62,n,n,
CC1=C(C(=O)OC2CCCCCCC2)C(c2cccc(O)c2)NC(=O)N1 (stereo unspecified),n,n,n,n,x,x,
c1ccc(Oc2cccc(CN3CCN(Cc4ccncc4)CC3)c2)cc1,n,n,n,69.4,n,n,
OCCC1CCCCN1c1ccnc2c(-c3ccc(CO)cc3)cnn12 (stereo unspecified),n,n,n,n,x,x,
CN(CCOc1ccccc1)Cc1nc2ccc(Cl)cc2n1CCO,n,n,n,78,n,n,
CCOC(=O)c1ccc(SCC2CCCO2)c([N+](=O)[O-])c1 (stereo unspecified),n,n,n,n,x,x,
FC(F)(F)c1ccccc1CN1CCN(c2ncccn2)CC1,n,n,n,51,n,n,
CS(=O)(=O)N1CCN(Cc2cccc([N+](=O)[O-])c2)CC1,n,n,n,72,n,n,
CSC1=NSC2=NC(=O)/C(=C\c3ccc(C)o3)C(=N)N12,n,n,n,n,x,x,
COc1ccc(CN2CCN(Cc3ccncc3)CC2)c(OC)c1OC,n,n,n,62,n,n,
COc1ccc(/C=C2/C(=O)NC(=O)N(Cc3ccccc3)C2=O)cc1OC,n,n,n,n,x,x,
CCOc1ccc(-c2cc(=O)c3ccc(NC(=O)c4ccncc4)cc3o2)cc1,n,n,n,n,x,x,
COc1ccccc1CN1CCOCC1,n,n,n,58.5,n,n,
CCCn1c2ccccc2c2nnc(SC(CC)C(=O)Nc3nnc(C)s3)nc21 (stereo unspecified),n,n,n,n,x,x,
CN(CC1CCCCO1)C(=O)Cn1nnnc1CN1CCCCCC1 (stereo unspecified),n,n,n,51,n,n,
CCOC(=O)CSc1nnc(NC(=O)c2c(-c3ccccc3Cl)noc2C)s1,n,n,n,n,x,x,
CCc1nnc(NC(=O)c2sc3nc4c(cc3c2N)CCC4)s1,n,n,n,n,x,x,
Cn1cc(CC(=O)N2CCN(c3ccc(-c4ccccn4)nn3)CC2)c2ccccc21,41.9,n,n,121.7,107.5,100.6,
Cc1c(OCc2ccc(C(=O)O)cc2)ccc2c(-c3ccccc3)cc(=O)oc12,n,n,n,n,x,x,
O=C(NNc1ccccc1[N+](=O)[O-])c1ccc(Sc2ncn[nH]2)c([N+](=O)[O-])c1,n,n,n,n,x,x,
Ic1ccc(OCCNC2CCCC2)cc1,n,n,n,59.2,n,n,
O=C(NCCCN1CCOCC1)c1cc2cc(Br)ccc2oc1=O,n,n,n,59.6,n,n,
COc1cc(CN2CCN(C/C=C/c3ccccc3)CC2)ccc1O,n,n,n,52,n,n,
CCOc1ccc(-c2noc(CCC(=O)NC)n2)cc1OC,n,n,n,n,x,x,
SMILES,TEAD-YAP block,FBW7 act,GPR151 activ,MITF inh,MITF confirm,AlphaScreen intf2,others
COc1cc(/C=N/NC(=O)CCN2CCN(C)CC2)ccc1O,n,n,n,n,x,x,
COc1ccccc1NC(=O)CNCCCN1CCOCC1,n,n,n,61,n,n,
COc1ccc2nc(N(Cc3ccccn3)C(=O)c3cc(C)on3)sc2c1,n,n,n,n,x,x,
O=C1CSC(=Nc2cccc(Br)c2)N1,n,n,n,53,n,n,
CCc1nnc(NS(=O)(=O)c2ccc(NC(=O)c3nc4ccccc4s3)cc2)s1,n,n,n,n,x,x,
C/C=C/c1ccc(OCCCN2CCN(CC)CC2)c(OC)c1,n,n,n,63,n,n,
